Results on 56 molecules are retold here after ChEMBL document CHEMBL4513216, “Probing the Open Global Health Chemical Diversity Library for Multistage-Active Starting Points for Next-Generation Antimalarials” (ACS Infect Dis, 2020).

About 8,600 (12%) of roughly 69,000 compounds showed an effect of 50% or more. The sample as a whole holds a higher share of strong results than the screen did.

The experiment concerns Plasmodium berghei. The experiment is described as follows: Screen against P. berghei liver stage (PbLuc), transformed with Luciferase, at 10uM. It is filed as functional, HepG2. The conditions noted are these: tested at 10 uM.
Consider `CS(=O)(=O)Cc1ccc(Cl)cc1NCc1ccccc1F`, for which the INHIBITION was 38%.
The figure for `COc1ccc(C)cc1CN1CCC(c2cc3ncccc3cn2)CC1` is 87.9%; for `O=c1c2ccc(Cl)cc2ncn1CCCN1CCCCC1CO` (stereo unspecified) it is 22.9%.
As to `O=C(CC1CC1)N[C@@H]1CN(Cc2ccncc2)C[C@@H]2CCCO[C@@H]21`, the INHIBITION is on record as 33.4%.
The same measure for `Cc1nccc(N[C@H]2CN(C(=O)CN3CCCC3=O)C[C@@H]2C(C)C)n1`: 62.9%; for `Cc1ncsc1CNC(=O)N(Cc1ccccc1)CC(C)(C)O`: 47.4%.
For the molecule `CN(Cc1ccco1)C(=O)NC1CCCN(c2ncccn2)C1` (stereo unspecified), the INHIBITION is on record as 4.865%.
In the case of `c1cncc(CN2CCC3(CCCN(c4nncs4)C3)C2)c1` (stereo unspecified), the INHIBITION amounted to -11.6%.
The same measure for `CCc1nc(CN(C)c2nccc(N3CCCC(O)C3)n2)no1` (stereo unspecified): 20.3%; for `COc1ccc(Cl)cc1C(=O)NC(CC(=O)O)c1cccs1` (stereo unspecified): 29.7%; for `O=C(NCC(O)COc1ccc(C(F)(F)F)cc1)Nc1nncs1` (stereo unspecified): 14.8%.
Regarding `COc1cccc(CNC(=O)c2cccnc2N)c1`, the INHIBITION is 0.207%.
On to `COCCC(=O)N1CCC2(CC1)CN(S(C)(=O)=O)Cc1ccccc1O2`, for which the INHIBITION is recorded as -0.66%.
The figure for `Cc1cc(NC(=O)C(C)N2CCN(c3ccccc3F)CC2)no1` (stereo unspecified) is 8.38%; for `O=C(N1CCCC1)N1CCO[C@H]2[C@@H](OCc3cccnc3)CC[C@@H]21` it is -26.5%.
Consider `Cc1nc(N2CCOCC2)nc2c1CN(C(=O)C(C)C)CC2`, for which the INHIBITION was found to be 5.04%.
The figure for `CN(CCN1CCCC1=O)S(=O)(=O)CC1CCCC1` is 88%; for `Cc1ccc(NCc2ncc(C(C)(C)C)o2)c(Cl)c1` it is -26.2%; for `Cc1ncc2c(n1)CN(C(C(N)=O)c1ccc(F)cc1)CC2` (stereo unspecified) it is 58.5%.
Take `Nc1ncnc2c1ncn2[C@H]1CCN(Cc2ccsc2)CC[C@@H]1O`: the INHIBITION was 17.4%.
Consider `CNS(=O)(=O)c1cccc(CNC(=O)c2cnn(C)c2C)c1`, for which the INHIBITION stood at 11.3%.
Consider `CC(O)CCN(C)C(=O)Nc1ccc(Br)cc1` (stereo unspecified), for which the INHIBITION is -12.1%.
Turning to `CCc1nn(C)c(Cl)c1CN1CCC2(C1)CN(C)C(=O)O2` (stereo unspecified), the INHIBITION worked out at -73.7%.
The figure for `Cc1ccoc1C(=O)NC1CCN(CC(=O)N(C)c2ccccc2)CC1` is 22.3%; for `CCO[C@@H]1CC[C@H]2[C@H]1OCCN2CC1CCOCC1` it is 27.6%; for `Cc1nc(N(C)C)ncc1C(=O)NCCCn1nccc1C1CC1` it is 27.5%.
As to `COc1ccc(Cl)cc1CCNC(=O)NCc1ncnn1C`, the INHIBITION is listed as -23.5%.
The figure for `CNC(=O)CCc1cc(C2CCCCN2C)nc(C)n1` (stereo unspecified) is -11.3%; for `Cc1cc2cccc(C(=O)N3CCOC4(CNCCOC4)C3)c2o1` (stereo unspecified) it is 30.5%.
The figure for `CN1CCN(c2cc(CNCc3cccc4c3OCO4)ccn2)CC1` is 73.9%; for `CC1CN(C(=O)c2cnn(-c3ccccn3)c2C(C)C)CC(C)(C)O1` (stereo unspecified) it is 51.5%; for `O=C(CCCn1cnnn1)N1CCC(c2ccncc2)CC1` it is 31.4%.
For `CC(C)c1noc(CNC2CCCN(Cc3noc(C4CC4)n3)C2)n1` (stereo unspecified), the INHIBITION stood at -42.1%.
With `CN1[C@@H](C(=O)NCC2CC2)C[C@@H]2CN(Cc3ccoc3)C[C@@H]21`, the INHIBITION worked out at 1.34%.
Turning to `CCN(C)c1ncnc2c1CCN(S(=O)(=O)c1ccccc1)CC2`, the INHIBITION is on record as 43.9%.
On to `CC(C)(C)OC(=O)N1CCCN1C(=O)c1cccc(F)c1F`, for which the INHIBITION amounted to 31.9%.
The figure for `O=C(NC1CC1)N1CCc2ncc(CN3CCOCC3)n2CC1` is 15.9%; for `CC(CCc1ccccc1)NC(=O)CNCCCN(C)C` (stereo unspecified) it is 52.5%; for `COCC(=O)N1CCc2ccc(=O)n(Cc3csc(C)n3)c2CC1` it is 2.41%.
As for `O=C1CO[C@H]2CN(C3CCOCC3)C[C@H]2N1Cc1ccncc1`, the INHIBITION is 22.2%.
In the case of `CC(C)OCCCNS(=O)(=O)c1ccc2c(c1)NC(=O)C(C)O2` (stereo unspecified), the INHIBITION is on record as -4.87%.
The figure for `COc1cc(N2CC[C@@H]3O[C@@H](C(=O)NC(C)C)C[C@@H]32)ncn1` is -4.32%; for `Cc1ccccc1SC1CCN(C(=O)C2[C@H]3CNC[C@@H]23)CC1` (stereo partly specified) it is 90.7%.
The same measure for `Cc1n[nH]c(C2CN(C(=O)c3cc(Cl)c[nH]3)CCO2)n1` (stereo unspecified): 31.6%.
The same measure for `COCCO[C@H]1CCN(C(=O)c2ccc[nH]2)[C@H]1Cc1ccncc1`: 42.6%; for `Cc1cc(NCCO)nc2[nH]nc(N)c12`: 26.7%; for `Cc1nc(C)c(C(C)NCc2c(C(C)C)nn(C)c2N(C)C)s1` (stereo unspecified): 1.2%.
`c1ccc(-c2cc(CN3CCC(c4ccn[nH]4)CC3)on2)cc1`: the INHIBITION is 73.5%.
For the molecule `COc1ccc(Br)c(C(=O)NC(CC(=O)O)c2cccs2)c1` (stereo unspecified), the INHIBITION is 33.8%.
The figure for `CCC(=O)NCCc1cc2nc(-c3ccncc3)ccn2n1` is 21.4%; for `c1ccc2c(Cc3nnc([C@H]4CCN(C5CCC5)C4)o3)c[nH]c2c1` it is -4.88%.
The same measure for `Cc1nn(C)c(C)c1C1CCCN1C(=O)c1cc(C(N)=O)cs1` (stereo unspecified): -11.2%; for `Cc1nc(N2C[C@@H](CN3CCCN(C)CC3)[C@@H](CO)C2)c2ccsc2n1`: 50.1%; for `Cc1cccc(C(=O)NCc2ccc(CS(N)(=O)=O)cc2)n1`: -33.9%.
The same measure for `CN(C)CC(=O)N1CCC2(CC1)COc1ccccc1S(=O)(=O)N(C)C2`: 50%; for `CN(C)S(=O)(=O)NCC1OCCc2cn(CC3CCOCC3)nc21` (stereo unspecified): 20.1%.
